For orientation: AC50 means the concentration at which the activity in the assay is half-maximal.

“And” between values parts separate entries of the source, which are not always exact repeats. Equal entries are not always repeated. Some structures have more than one record in an assay (separate samples or runs), and their calls can disagree. The source made the active and inactive calls. Rule for the calls: active = hit-call score of the fitted dose curve at least 0.9, where 1 is the maximum; inactive = score below 0.9.

Settings in all cases: mRNA level, 48 h; actives raise or lower the signal
Read-out in experiment [1]: JUN Transcription Factor, JUN (gene 3725)
The experiment can be described thus: LTEA_HepaRG_JUN: Life Technologies and Expression Analysis (LTEA) Assay for JUN Transcription Factor using HepaRG (AID 2283513). The procedure, abridged: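 mRNA measured by TaqMan qRT-PCR after 48 h chemical exposure of HepaRG cultures; normalization to three housekeeping genes. Duplicate eight-point half-log curves from 100 uM in 0.5% DMSO; gain or loss fitted against DMSO baseline.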

Read-out in experiment [2]: Lipase C (LIPC), LIPC (gene 3990)
The experiment can be described thus: LTEA_HepaRG_LIPC: Life Technologies and Expression Analysis (LTEA) Assay for Lipase C (LIPC) using HepaRG (AID 2283514). The essentials:
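In this multiplexed gene-expression screen, human HepaRG cultures received test chemicals for 48 h across eight concentrations with 100 uM highest, in duplicate. Values reflect LIPC mRNA induction or suppression versus DMSO vehicle, from normalized qRT-PCR.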

Read-out in experiment [3]: Lipoprotein lipase (LPL), LPL (gene 4023)
The experiment is described as follows: LTEA_HepaRG_LPL: Life Technologies and Expression Analysis (LTEA) Assay for Lipoprotein lipase (LPL) using HepaRG (AID 2283515). The procedure, abridged:
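Concentration-response testing used half-log steps from 100 uM in 0.5% DMSO on human HepaRG cells, 48 h, duplicate wells. Phenobarbital 1 mM served as induction control; LPL mRNA was normalized to ACTB, GAPDH, POLR2A.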

Read-out in experiment [4]: MicroRNA 122 (MIR122), gene 406906
The experiment can be described thus: LTEA_HepaRG_MIR122: Life Technologies and Expression Analysis (LTEA) Assay for MicroRNA 122 (MIR122) using HepaRG (AID 2283516). Note: the transcript read is the microRNA miR-122. The essentials:
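Expression measured by microfluidic qRT-PCR with three housekeeping genes for normalisation, after 48 h treatment of HepaRG cultures. Eight concentrations (top 100 uM, half-log steps, 0.5% DMSO vehicle) in duplicate; gain or loss fitted relative to vehicle.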

Read-out in experiment [5]: matrix metalloproteinase-10 (MMP10), MMP10 (gene 4319)
The experiment can be described thus: LTEA_HepaRG_MMP10: Life Technologies and Expression Analysis (LTEA) Assay for matrix metalloproteinase-10 (MMP10) using HepaRG (AID 2283517). The essentials:
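In differentiated HepaRG cultures kept in 0.5% DMSO, test chemicals act for 48 h over an eight-point range with a top dose of 100 uM. Expression is then quantified by TaqMan RT-PCR against ACTB, GAPDH and POLR2A.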

Read-out in experiment [6]: MYC, MYC (gene 4609)
The experiment can be described thus: LTEA_HepaRG_MYC: Life Technologies and Expression Analysis (LTEA) Assay for MYC using HepaRG (AID 2283518). The essentials:
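MYC transcript changes, up or down relative to 0.5% DMSO, from TaqMan qRT-PCR normalized to three housekeeping genes. Human HepaRG cultures received chemicals for 48 h at eight half-log concentrations up to 100 uM, in duplicate.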

Read-out in experiment [7]: matrix metalloproteinase-3 (MMP3), MMP3 (gene 4314)
The experiment is described as follows: LTEA_HepaRG_MMP3: Life Technologies and Expression Analysis (LTEA) Assay for matrix metalloproteinase-3 (MMP3) using HepaRG (AID 2283519). The essentials:
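Human liver HepaRG cultures received chemicals (top concentration 100 uM, 0.5% DMSO) for 48 h in duplicate. MMP3 mRNA induction or loss was then assessed via TaqMan qRT-PCR with housekeeping-gene normalisation.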

Read-out in experiment [8]: Paternally Expressed 10 (PEG10), PEG10 (gene 23089)
The experiment is described as follows: LTEA_HepaRG_PEG10: Life Technologies and Expression Analysis (LTEA) Assay for Paternally Expressed 10 (PEG10) using HepaRG (AID 2283520).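 For AC50: PEG10 transcript by qRT-PCR normalised to ACTB GAPDH and POLR2A.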 The essentials: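 PEG10 transcript measured by Fluidigm qRT-PCR, normalized to three housekeeping genes, in HepaRG cells treated 48 h (highest 100 uM, half-log steps, 0.5% DMSO vehicle). Cells plated 48 h before switching to serum-free induction medium.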

Read-out in experiment [9]: Nuclear factor NF-kappa-B p105 subunit (Homo sapiens) (UniProt P19838)
The experiment is described as follows: LTEA_HepaRG_NFKB1: Life Technologies and Expression Analysis (LTEA) Assay for Nuclear Factor Kappa B Subunit 1 (NFKB1) using HepaRG (AID 2283521).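 Note: TaqMan qRT-PCR transcript normalised to ACTB GAPDH and POLR2A housekeeping genes.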 The essentials: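 Differentiated human HepaRG cells in serum-free induction medium with 0.5% DMSO were exposed for 48 h to eight half-log concentrations, top 100 uM, in duplicate. NFKB1 mRNA measured by Fluidigm TaqMan qRT-PCR, normalised to ACTB, GAPDH and POLR2A; bidirectional fit versus DMSO.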

Read-out in experiment [10]: Protein phosphatase 2A (PPP2R4), PTPA (gene 5524)
The experiment is described as follows: LTEA_HepaRG_PPP2R4: Life Technologies and Expression Analysis (LTEA) Assay for Protein phosphatase 2A (PPP2R4) using HepaRG (AID 2283522). The essentials: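 Expression was quantified by Fluidigm qRT-PCR normalised to three housekeeping genes after 48 h treatment. Human HepaRG cells received an 8-point series from 100 µM downward by half-logs, in duplicate with 0.5% DMSO vehicle and 1 mM phenobarbital as induction control.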

Read-out in experiment [11]: Phosphatase and tensin (PTEN), PTEN (gene 5728)
The experiment can be described thus: LTEA_HepaRG_PTEN: Life Technologies and Expression Analysis (LTEA) Assay for Phosphatase and tensin (PTEN) using HepaRG (AID 2283523). The essentials:
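Expression of PTEN is quantified in the human liver line HepaRG following two days of dosing (top concentration 100 uM, half-log dilutions, 0.5% DMSO). Values derive from bidirectional curve fitting relative to DMSO controls.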

Read-out in experiment [12]: solute carrier (SLC22A1), SLC22A1 (gene 6580)
The experiment is described as follows: LTEA_HepaRG_SLC22A1: Life Technologies and Expression Analysis (LTEA) Assay for solute carrier (SLC22A1) using HepaRG (AID 2283524).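 For AC50: TaqMan qRT-PCR normalized to ACTB GAPDH and POLR2A housekeeping genes.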 The essentials: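 Transcript induction or suppression of SLC22A1 in human HepaRG cultures is scored after 48 h chemical treatment, with DMSO (0.5%) as baseline for bidirectional fitting. Concentrations span eight half-log points topping at 100 uM.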

Read-out in experiment [13]: Pyruvate Dehydrogenase Kinase 4 (PDK4), PDK4 (gene 5166)
The experiment can be described thus: LTEA_HepaRG_PDK4: Life Technologies and Expression Analysis (LTEA) Assay for Pyruvate Dehydrogenase Kinase 4 (PDK4) using HepaRG (AID 2283525). The procedure, abridged: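 Eight-point, half-log concentration series (max 100 uM, 0.5% DMSO) applied to differentiated HepaRG cells for 48 h in duplicate. Endpoint: PDK4 mRNA induction or repression by qRT-PCR against DMSO baseline.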

Read-out in experiment [14]: NAD(P)H dehydrogenase [quinone] 1 (NQO1), NQO1 (gene 1728)
The experiment is described as follows: LTEA_HepaRG_NQO1: Life Technologies and Expression Analysis (LTEA) Assay for NAD(P)H dehydrogenase [quinone] 1 (NQO1) using HepaRG (AID 2283526). The essentials: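 NQO1 transcript induction or loss measured by TaqMan qRT-PCR, referenced to three housekeeping genes and fitted bidirectionally against 0.5% DMSO. HepaRG cultures exposed 48 h, duplicate, eight-point half-log series, top 100 uM.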

Read-out in experiment [15]: Nuclear factor erythroid 2-related factor 2 (Homo sapiens) (UniProt Q16236)
The experiment is described as follows: LTEA_HepaRG_NFE2L2: Life Technologies and Expression Analysis (LTEA) Assay for Nuclear factor erythroid 2-related factor 2 (NFE2L2) Transcription Factor using HepaRG (AID 2283527). The essentials:
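Human liver HepaRG line treated in duplicate for 48 h with an eight-point series topping at 100 uM. Gene expression of NFE2L2 by qRT-PCR, bidirectionally fitted against the vehicle control.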

Read-out in experiment [16]: succinate dehydrogenase complex iron sulfur subunit B (SDHB), SDHB (gene 6390)
The experiment is described as follows: LTEA_HepaRG_SDHB: Life Technologies and Expression Analysis (LTEA) Assay for succinate dehydrogenase complex iron sulfur subunit B (SDHB) using HepaRG (AID 2283528). The procedure, abridged:
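HepaRG cells (~100,000/well, plated 48 h) exposed in duplicate for 48 h in serum-free induction medium to 8-point half-log series from 100 uM in 0.5% DMSO; mRNA by qRT-PCR normalised to ACTB, GAPDH, POLR2A; bidirectional fit versus DMSO.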

Read-out in experiment [17]: Signal transducer and activator of transcription 3 (Homo sapiens) (UniProt P40763)
The experiment is described as follows: LTEA_HepaRG_STAT3: Life Technologies and Expression Analysis (LTEA) Assay for Signal transducer and activator of transcription (STAT3) using HepaRG (AID 2283529). The essentials: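 In this transcriptional endpoint, HepaRG cultures receive test chemicals at up to 100 uM for 48 h, tested in duplicate. STAT3 mRNA is normalized to ACTB, GAPDH and POLR2A.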

Read-out in experiment [18]: solute carrier (SLCO1B1), SLCO1B1 (gene 10599)
The experiment is described as follows: LTEA_HepaRG_SLCO1B1: Life Technologies and Expression Analysis (LTEA) Assay for solute carrier (SLCO1B1) using HepaRG (AID 2283530). The essentials: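 SLCO1B1 transcript levels were quantified by TaqMan qRT-PCR using three housekeeping genes for normalization. This followed 48 h chemical exposure (100 uM top, half-log, 8 points, 0.5% DMSO) of HepaRG liver cells, with gain or loss fitted relative to DMSO.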

Read-out in experiment [19]: sulfotransferase 2A1 (SULT2A1), SULT2A1 (gene 6822)
The experiment is described as follows: LTEA_HepaRG_SULT2A1: Life Technologies and Expression Analysis (LTEA) Assay for sulfotransferase 2A1 (SULT2A1) using HepaRG (AID 2283531). The essentials: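 Expression change of SULT2A1, by qRT-PCR with three housekeeping-gene normalization, was scored bidirectionally versus DMSO. Cells: differentiated HepaRG, dosed in duplicate for 48 h across 8 points, highest 100 µM, half-log dilution, 0.5% DMSO.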

Read-out in experiment [20]: Transforming Growth Factor (TGFA), TGFA (gene 7039)
The experiment is described as follows: LTEA_HepaRG_TGFA: Life Technologies and Expression Analysis (LTEA) Assay for Transforming Growth Factor (TGFA) using HepaRG (AID 2283532). The procedure, abridged:
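Gene expression of TGFA was quantified by qRT-PCR after human HepaRG cells were treated for 48 h with test chemicals (eight concentrations, highest 100 uM, 0.5% DMSO). Activity in either direction was fitted relative to DMSO.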

Chain of Signal transducer and activator of transcription 3 (Homo sapiens) (P40763 whole entry, looked up): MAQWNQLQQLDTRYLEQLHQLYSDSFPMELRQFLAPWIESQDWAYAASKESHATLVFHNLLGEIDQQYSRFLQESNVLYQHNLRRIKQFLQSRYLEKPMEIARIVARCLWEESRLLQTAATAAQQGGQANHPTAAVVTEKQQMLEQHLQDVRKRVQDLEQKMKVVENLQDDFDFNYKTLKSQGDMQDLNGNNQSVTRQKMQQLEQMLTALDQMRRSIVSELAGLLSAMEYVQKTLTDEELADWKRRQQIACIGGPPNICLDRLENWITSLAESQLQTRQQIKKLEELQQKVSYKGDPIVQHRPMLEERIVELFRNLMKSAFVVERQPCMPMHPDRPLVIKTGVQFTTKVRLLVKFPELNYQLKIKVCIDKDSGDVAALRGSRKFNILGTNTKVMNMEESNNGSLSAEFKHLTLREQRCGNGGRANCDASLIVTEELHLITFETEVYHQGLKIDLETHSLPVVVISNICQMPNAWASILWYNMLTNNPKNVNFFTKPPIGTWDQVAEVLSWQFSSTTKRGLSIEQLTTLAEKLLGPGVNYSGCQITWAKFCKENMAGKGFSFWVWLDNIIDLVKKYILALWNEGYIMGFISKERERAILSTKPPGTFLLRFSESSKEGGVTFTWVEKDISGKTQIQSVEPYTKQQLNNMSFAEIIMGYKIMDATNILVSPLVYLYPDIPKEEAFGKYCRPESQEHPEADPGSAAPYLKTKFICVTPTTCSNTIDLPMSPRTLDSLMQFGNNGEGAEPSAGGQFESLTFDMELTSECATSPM
Chain of Nuclear factor erythroid 2-related factor 2 (Homo sapiens) (Q16236 whole entry, looked up): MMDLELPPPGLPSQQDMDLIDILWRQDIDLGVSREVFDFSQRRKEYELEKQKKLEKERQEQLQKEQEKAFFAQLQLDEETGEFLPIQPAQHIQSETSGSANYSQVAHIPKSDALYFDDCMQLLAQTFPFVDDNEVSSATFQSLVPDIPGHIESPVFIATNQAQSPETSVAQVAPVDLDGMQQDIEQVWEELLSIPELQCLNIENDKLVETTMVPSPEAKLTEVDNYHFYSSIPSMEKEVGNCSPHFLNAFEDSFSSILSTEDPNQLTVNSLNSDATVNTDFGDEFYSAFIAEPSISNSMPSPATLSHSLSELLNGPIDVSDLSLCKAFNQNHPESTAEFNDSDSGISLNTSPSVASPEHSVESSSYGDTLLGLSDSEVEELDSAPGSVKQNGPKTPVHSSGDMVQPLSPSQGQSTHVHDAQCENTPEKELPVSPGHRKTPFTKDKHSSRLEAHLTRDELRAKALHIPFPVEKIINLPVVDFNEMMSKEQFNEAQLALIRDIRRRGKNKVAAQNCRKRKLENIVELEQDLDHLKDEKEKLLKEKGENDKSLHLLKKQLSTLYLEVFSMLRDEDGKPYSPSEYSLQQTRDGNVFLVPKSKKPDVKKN
Chain of Nuclear factor NF-kappa-B p105 subunit (Homo sapiens) (P19838 whole entry, looked up): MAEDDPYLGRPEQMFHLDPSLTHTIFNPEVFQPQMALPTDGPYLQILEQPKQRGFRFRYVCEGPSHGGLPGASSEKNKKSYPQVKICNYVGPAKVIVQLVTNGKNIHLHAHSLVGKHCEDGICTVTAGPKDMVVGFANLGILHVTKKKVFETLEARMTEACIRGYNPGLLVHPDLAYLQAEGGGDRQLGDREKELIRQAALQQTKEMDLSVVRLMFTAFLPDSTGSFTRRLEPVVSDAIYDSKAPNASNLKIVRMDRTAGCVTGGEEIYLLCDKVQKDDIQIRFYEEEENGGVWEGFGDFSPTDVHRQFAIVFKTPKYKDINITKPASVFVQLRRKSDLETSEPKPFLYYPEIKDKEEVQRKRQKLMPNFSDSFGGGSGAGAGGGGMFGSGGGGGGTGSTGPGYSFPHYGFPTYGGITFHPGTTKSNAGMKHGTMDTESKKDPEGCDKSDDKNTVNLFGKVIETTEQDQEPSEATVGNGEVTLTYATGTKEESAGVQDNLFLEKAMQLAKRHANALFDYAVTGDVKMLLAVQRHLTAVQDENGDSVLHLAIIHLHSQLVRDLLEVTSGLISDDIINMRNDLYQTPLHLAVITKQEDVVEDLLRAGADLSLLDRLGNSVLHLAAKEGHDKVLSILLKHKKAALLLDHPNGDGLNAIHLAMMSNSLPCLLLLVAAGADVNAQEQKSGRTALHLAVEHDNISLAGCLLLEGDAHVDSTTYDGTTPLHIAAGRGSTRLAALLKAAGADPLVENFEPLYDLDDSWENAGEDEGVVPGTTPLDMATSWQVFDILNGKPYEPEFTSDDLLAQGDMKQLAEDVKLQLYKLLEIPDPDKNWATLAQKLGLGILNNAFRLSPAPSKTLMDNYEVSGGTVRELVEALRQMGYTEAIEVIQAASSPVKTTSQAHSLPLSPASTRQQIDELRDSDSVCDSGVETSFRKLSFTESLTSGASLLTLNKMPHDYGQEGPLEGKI

Turning to `Oc1cc(Cl)ccc1Oc1ccc(Cl)cc1Cl`, the molecule was classed as inactive in experiment [1], in experiment [2], in [3], in [4], in experiment [5] and in experiment [6]. The call in experiment [7], in [8], in experiment [9], in [10], in [11] and in experiment [12] was inactive. The result in experiment [13], in [14], in experiment [15], in [16], in experiment [17] and in experiment [18] was inactive. Also, the molecule was classed as inactive in experiment [19] and in experiment [20]. Also, the AC50 in [2] was 78.7 µM (active); in [3], 86.4 nM (active) and 51 µM (active); in [4], 82.3 µM (active); in experiment [5] it was 89 µM (active); in [6], 83.5 µM (active); in experiment [7], 51 µM (active). The AC50 in [8] was 51 µM (active); in experiment [12] it was 86 µM (active); in experiment [13], 82 µM (active) and 88.4 µM (active).
For the molecule `CC[C@H](C)[C@H]1O[C@]2(C=C[C@@H]1C)C[C@@H]1C[C@@H](C/C=C(\C)[C@@H](O[C@H]3C[C@H](OC)[C@@H](O[C@H]4C[C@H](OC)[C@@H](O)[C@H](C)O4)[C@H](C)O3)[C@@H](C)/C=C/C=C3\CO[C@@H]4[C@H](O)C(C)=C[C@@H](C(=O)O1)[C@]34O)O2` (tested in a mixture with another compound), the AC50 in [1] is 18.8 µM (active); in [2] it was 13.8 µM (active); in experiment [3], 13.5 µM (active); in experiment [4], 7.42 µM (active); in experiment [5] it was 11.7 µM (active); in experiment [6] it was 13.9 µM (active). Further, the AC50 in experiment [7] is 40.2 µM (active); in [8], 49.3 µM (active); in [10], 47.7 µM (active); in [11] it was 54.5 µM (active); in [12], 9.94 µM (active); in [13] it was 16.3 µM (active). Also, the AC50 in experiment [14] was 49.7 µM (active); in experiment [15], 14 µM (active); in experiment [16], 59.5 µM (active); in experiment [17], 46 µM (active); in experiment [18], 15.2 µM (active); in [19], 8.58 µM (active). The AC50 in experiment [20] was 13.9 µM (active). In addition, in [9], the molecule was classed as inactive.
With `CCc1ccc(C(=O)NN(C(=O)c2cc(C)cc(C)c2)C(C)(C)C)cc1`, the molecule was called inactive in [1], in experiment [2], in experiment [3], in [4], in experiment [5] and in experiment [6]. Also, the molecule was called inactive in experiment [7], in experiment [8], in experiment [9], in experiment [10], in [11] and in experiment [12]. Besides, the molecule was called inactive in [13], in experiment [14], in experiment [15], in [16], in [17] and in [18]. Also, the molecule was called inactive in [19] and in experiment [20].

Values taken from PubChem BioAssay (EPA / NIEHS).
